Measured values: PubChem BioAssay (NCI)
The panel holds about 79,000 compounds, 15% with a hit somewhere; the sample as a whole holds those more often. A number with no mark means an inactive call. Active and inactive are the calls of the source. No stated cut-off is given here; in the data, active means growth inhibition above about 70%; inactive means the rest.

Assay: NCI Yeast Anticancer Drug Screen. Data for the bub3 strain (AID 167)
Details: S. cerevisiae bub3 mutant strain, stronger effect = higher value
Procedure: Growth inhibition of yeast strains with defined genetic alterations is measured as a screen for potential anti-cancer activity. Selected strains with alterations in DNA damage repair or cell cycle control were exposed to compounds and growth inhibition was measured relative to vehicle treated controls. The strain used in this assay is bub3

[1] = at 5.0 µM (retest, dose inferred, filed as 0.5)
[2] = at 50.0 µM (retest, dose inferred, filed as 5.0)

Compound | growth inhibition [1] | growth inhibition [2] | growth inhibition (at 50.0 µM)
CC(=O)N1OC2(C)c3ccccc3C1(C)c1ccccc12 | 99% (active) | 96% (active) | 99.4% (active)
C/C(=N/O)C1CC(CCC2([N+](=O)[O-])CCC(C)(O)C(/C(C)=N/O)C2)([N+](=O)[O-])CCC1(C)O (configuration not stated) | 3% | -2% | 90.5% (active)
C=C(CN(C)C)C(=O)c1ccccc1C | -11% | 89% (active) | 91.1% (active)
C=C1C(=O)O[C@@H]2C[C@]3(C)CC[C@]4(C)[C@H](CC[C@@H]5[C@@]6(C)CCC(=O)C(C)(C)[C@@H]6CC[C@]54C)[C@H]3[C@H]12 | 4% | -1% | -10.7%
O=C1NC(O)c2cccc(Cl)c2O1 (configuration not stated) | 15% | 98% (active) | 94.8% (active)
O=c1oc(-c2ccc(Cl)cc2[N+](=O)[O-])nc2ccccc12 | -6% | 6% | 66.5%
O=C1CCC(C(c2ccccc2)(c2ccccc2)c2ccccc2)CC1=O (configuration not stated) | -3% | 99% (active) | 0.85%
O=C(c1cc2c(C(F)(F)F)onc2c2ccccc12)C(F)(F)F | 12% | 42% | 38.9%
NC(=S)N/N=C\C12CC3CC(CC(C3)C1)C2 | 62% | 98% (active) | 95.6% (active)
COC(=O)c1ccc(-c2ccccc2)cc1 | 10% | 92% (active) | 96% (active)
O=[N+]([O-])c1ccc2c(Nc3ccccc3-c3ccccc3Nc3c4ccccc4nc4cc([N+](=O)[O-])ccc34)c3ccccc3nc2c1 | 27% | 98% (active) | 87.4% (active)
Cc1ccc(C2(O)CCN(Cc3ccccc3)CC2)cc1 | 64% | 81% (active) | 41%
CN(C)C(=S)S(=O)(=O)CCCCS(=O)(=O)C(=S)N(C)C | -2% | 0% | 20.9%
O=[N+]([O-])c1cc(Br)cc2c1nc(NCCCO)c1ccccc12 | 12% | 96% (active) | 94.6% (active)
